Pf growth 48h – P. falciparum growth inhibition at 48 hours (one generation) | AID 504832 | Potency, µM (titrated, usually from 28.7 µM), for the others: at the top dose activity change, negative = inhibition, usual class: inhibitors | P. falciparum luciferase growth in erythrocytes, 48 h | 310,000 compounds, 5.9% hits; also: % is scaled to controls: 0 for no effect and ±100 for the full control effect
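Read-out is firefly luciferase luminescence from an integrated reporter in P. falciparum, so falling signal marks reduced parasite growth. Infected erythrocytes were at 2% hematocrit and 0.1% parasitemia (final) in Albumax-supplemented RPMI 1640.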
Pf growth 96h – inhibits malaria parasite growth, 96 h; P. falciparum luciferase reporter growth, 96 h; Potency, µM (highest dose often 28.7 µM), for the others: at the highest dose activity change, negative = inhibition, actives largely listed as inhibitors; 320,000 compounds, 6.9% hits; AID 504834; also: % is scaled to controls: 0 for no effect and ±100 for the full control effect
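Infected RBCs, 2% Hct / 0.05% parasitemia final; luciferase-reporter P. falciparum; cpd 96 h, 37 C, 5% CO2; luciferase detection reagent; luminescence.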
Sm TGR inh – blocks Schistosoma mansoni thioredoxin glutathione reductase. Q962Y6. purified TGR, DTNB reduction, TNB absorbance 405 nm. Potency, µM (highest dose often 114 µM), inactives show at the top dose activity change, negative = inhibition, hits mostly inhibitors. 360,000 compounds, 3% hits; also: % is scaled to controls: 0 for no effect and ±100 for the full control effect; nearly all actives have a fitted effect of over 60% in size
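First, TGR (20 nM dispensed) and NADPH were mixed with compound. Second, a 15 min room-temperature incubation followed. Third, further NADPH and then DTNB were added to start the reaction. Finally, TNB absorbance was monitored kinetically.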
SARS PLP yeast – inhibitors of SARS-CoV papain-like protease in yeast. 330,000 compounds, 0.19% hits. S. cerevisiae expressing SARS-CoV PLpro, growth rescue. Potency, µM (doses to about 32.9 µM), inactives show at the highest dose activity, positive = growth rescue, actives largely listed as activators; calls by dose curve; also: 0% is about no effect; nearly all actives have a fitted effect of over 55% in size
AmpC inh detg – inhibitors of E. coli AmpC beta-lactamase with detergent. P00811. AmpC hydrolysis of nitrocefin, absorbance 480 nm, 0.01% Triton. Potency, µM (top dose mostly 114 µM), for the others: at the top dose activity change, negative = inhibition, hits mostly inhibitors. 370,000 compounds, 0.041% hits. AID 485294;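 also: 0% = no-compound wells and -100% = no-enzyme wells; nearly all actives have a fitted effect of over 25% in size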
Target sequence (P00811 whole entry, looked up): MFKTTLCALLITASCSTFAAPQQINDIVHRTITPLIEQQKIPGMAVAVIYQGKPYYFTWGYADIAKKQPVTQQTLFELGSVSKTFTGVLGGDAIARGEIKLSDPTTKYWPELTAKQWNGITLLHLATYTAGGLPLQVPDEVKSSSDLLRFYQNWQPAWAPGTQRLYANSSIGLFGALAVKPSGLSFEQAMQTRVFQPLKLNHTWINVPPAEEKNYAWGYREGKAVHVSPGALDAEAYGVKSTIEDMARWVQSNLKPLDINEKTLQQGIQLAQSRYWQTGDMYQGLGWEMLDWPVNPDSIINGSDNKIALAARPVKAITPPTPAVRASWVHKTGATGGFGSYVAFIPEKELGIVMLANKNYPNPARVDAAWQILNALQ
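20 mM phosphate pH 7.0 + 0.01% (detergent screen) or 0.0001% Triton X-100; 5.3 nM AmpC reagent; cpd preinc 15 min RT; nitrocefin (800 uM stock) to start; A480 q20 s × 4 min; Activity was normalised to no-enzyme and no-compound control wells.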
AmpC inh no detg – AmpC beta-lactamase inhibition without detergent. P00811. AmpC nitrocefin hydrolysis, absorbance 480 nm, 0.0001% Triton. Potency, µM (titrated, usually from 57.1 µM), inactives show at the highest dose activity change, negative = inhibition, most hits filed as inhibitors. 330,000 compounds, 0.52% hits. AID 485341;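 also: plate controls were no compound for no effect and no enzyme for full effect; nearly all actives have a fitted effect of over 20% in size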
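AmpC (5.3 nM in the dispensed reagent) in 20 mM phosphate pH 7.0 with 0.01% (detergent screen) or 0.0001% Triton X-100 was preincubated with compounds for 15 min at room temperature. Nitrocefin was then added from an 800 uM solution, and hydrolysis was followed at 480 nm.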
The depositor's hits bear a star; ? = inconclusive; · = no result given; ! = a repeat was not active. Compounds with a hit are over-represented: about 12% of the library has one in this group of screens. Unless noted, calls follow the shape of the dose curve; as a rule, active = well fitted curve in the direction sought with a large enough effect; inconclusive = small, poorly fitted or top-dose-only effect, or another doubt; inactive = no such curve, though single readings can be large; an effect the other way counts as inactive or inconclusive. Potency is read from the fitted curve at half-maximal effect.

SMILES | Pf growth 48h | Pf growth 96h | Sm TGR inh | SARS PLP yeast | AmpC inh detg | AmpC inh no detg
Cc1ccc(N(CC(=O)NCc2ccccc2)C(=O)CCC(=O)Nc2ccccn2)cc1C | 0.0% | -3.2% | -8.8% | -0.5% | -4.5% | 41.3%
CC1Oc2ccccc2N(CC(=O)NCCCN2CCOCC2)C1=O (configuration not stated) | 33.7% | 21.0% | 3.1% | 1.5% | 5.0% | -0.8%
CCOC(=O)C1CCCN(C(c2ccccn2)c2c(C)[nH]c3ccccc23)C1 (configuration not stated) | 10.1% | ? | 0.316µM* | 2.5% | 0.7% | 41.0%
Cc1c(/C=N/NC(=O)c2ccc(Br)o2)cnn1C | 74.3% | 0.0% | -2.7% | -1.0% | -13.6% | -24.9%
Cc1cccc(N2C(=O)N3[C@@H]4c5ccccc5OC[C@@H]4[C@@H](c4ccccc4)[C@@]3(C)C2=O)c1 | ? | ? | -9.3% | -1.7% | -16.1% | -46.8%
O=C(O)c1ccc2cccnc2c1O | -1.2% | 7.9% | ? | 0.5% | -5.9% | -5.4%
CN(Cc1ccccn1)C(=O)CC1C(=O)NCCN1Cc1ccc(F)cc1Cl (configuration not stated) | 14.7% | 3.5% | 44.7µM* | -6.4% | 3.4% | 26.6%
CC1CCN(C(=O)c2cc(S(=O)(=O)N3CCCCC3)c[nH]2)CC1 | 13.3% | -10.4% | -7.0% | 6.7% | ? | -12.1%
Cc1sc2ccccc2c1CC1=NCCN1 | ? | 8.49µM*! | 7.9% | 1.2% | -0.2% | 2.2%
CC(C)C(NC(=O)CCNC(=O)c1ccc(C(C)(C)C)cc1)c1nc2ccccc2[nH]1 (configuration not stated) | 8.28µM* | ? | -8.9% | -2.2% | -7.8% | 132.5%
O=C(COC(=O)CSc1ccc([N+](=O)[O-])cc1)NC1CCCCCCC1 | -0.2% | 0.6% | -3.2% | -16.7% | ? | 31.6µM*
CN(C)S(=O)(=O)c1ccc(N2CCCC2)c(C(=O)NC(c2ccccc2)c2ccccc2)c1 | 0.828µM* | · | -10.4% | -1.7% | -0.8% | 19.1%
CC(=O)COC(=O)c1cccc(N2C(=O)C3C4C=CC(C4)C3C2=O)c1 (configuration not stated) | -6.8% | 13.1µM* | -2.2% | 13.7% | ? | -15.1%
Cc1ccc(NC(=O)c2c(C)oc3ncn(CC(C)C)c(=O)c23)nc1 | · | · | -11.6% | · | -0.5% | ·
Cc1ccc2[nH]c(O)c(N=Nc3ccccc3C)c2c1 | -0.7% | 22.6% | 22.4µM* | 3.0% | -4.4% | -43.0%
COc1ccccc1NC(=O)CN1C(=O)CC(c2ccc(C)c(C)c2)=Nc2ccccc21 | · | · | -2.3% | · | 23.4% | ·
COc1ccc(C)cc1NCC(=O)Nc1ccc(C(C)(C)C)cc1 | ? | 9.28µM* | -7.5% | -16.3% | -5.4% | -21.3%
CC(C)CCNC(=O)C(=O)Nc1c2c(nn1-c1ccc(Cl)cc1)CSC2 | · | · | 0.5% | · | 0.7% | ·
Cc1ccc(C(=O)N2c3ccccc3CC2C)o1 (configuration not stated) | 84.7% | 3.7µM* | -21.6% | -2.3% | -3.6% | -12.0%
CC(C)C[C@H](NC(=O)c1[nH]cnc1C(=O)Nc1ccc(CNC(=O)OC(C)(C)C)cc1)C(=O)OCc1ccccc1 | 11.7µM* | ? | -2.0% | 0.1% | -0.1% | -2.8%
COc1cccc(NC(=O)CN(C)C(=O)c2cn(-c3ccccc3)nc2-c2cccnc2)c1 | 11.7µM* | ? | 3.6% | -3.3% | 5.8% | 46.7%
NC1=NC2(CCCCC2)N=C(Nc2ccc(F)cc2F)N1 | ? | 3.7µM* | -14.7% | 1.9% | -12.8% | -29.8%
O=C(NC1CC1)C1CCN(c2ccc(S(=O)(=O)N3CCOCC3)cc2)CC1 | 4.15µM* | -4.8% | 5.5% | 1.7% | -11.9% | 0.2%
Cc1ccc(C(=O)/C=C/c2c[nH]c3ccccc23)cc1 | 127.3% | 84.3% | -11.7% | -32.9% | -1.1% | -8.6%
O=C(Nc1ccc(-c2csc(Nc3ccccc3)n2)cc1)c1ccccc1 | ? | ? | -15.3% | -0.8% | ? | -48.5%
SMILES | Pf growth 48h | Pf growth 96h | Sm TGR inh | SARS PLP yeast | AmpC inh detg | AmpC inh no detg
Cc1ccc2c(CNCCc3ccco3)c(C(=O)O)n(Cc3ccc(F)cc3)c2c1 | · | · | 39.8µM* | · | -0.2% | ·
Cc1nc([N+](=O)[O-])c(N2CCN(Cc3ccccc3)CC2)n1Cc1ccccc1 | · | 16.5µM* | -1.7% | 0.3% | -4.3% | 75.2%
COc1ccc(-c2cn3c(n2)sc2cc(C(=O)NCC(C)c4ccccc4)ccc23)cc1 (configuration not stated) | · | · | 79.4µM* | · | 1.5% | ·
COc1ccc(NC(=O)c2c(NCc3ccc(C)o3)sc3c2CCC(C)C3)cc1 (configuration not stated) | · | · | 10µM* | · | 8.9% | ·
O=C(O)/C=C/C(=O)Nc1ccc(S(=O)(=O)N2CCCC2)cc1 | -14.7% | ? | -21.2% | 2.4% | 2.1% | -15.8%
CC1(C)CC(=O)C2=C(C1)N(c1cccc(O)c1)C1=C(C2)C(=O)CC(C)(C)C1 | ? | ? | 31.6µM* | 2.4% | 0.2% | -44.0%
CCCSCCCNC(=O)c1ccccc1NC(=O)C1=CSCCO1 | -29.5% | 13.1µM* | -0.6% | -5.5% | -13.5% | -51.7%
COc1ccc(Cn2c(=O)[nH]c3cc(C(=O)N4CCN(Cc5ccccc5)CC4)ccc3c2=O)cc1 | ? | -1.5% | -47.8% | 3.8% | -10.4% | 152.9%
CC1=C(C(=O)Nc2ccc(C)cc2C)C(C(C)C)n2nc(SCc3ccccc3Cl)nc2N1 (configuration not stated) | · | · | 3.2% | · | 27.4% | ·
O=C(Nc1ccc2c(c1)OCO2)C1CCN(c2ccc(S(=O)(=O)N3CCOCC3)cc2)CC1 | ? | ? | -6.4% | 8.4% | -12.8% | -21.0%
COc1ccc(OC)c(NC(=O)c2cc(S(=O)(=O)N(C)C)ccc2N2CCCC2)c1 | 13.1µM* | ? | -6.7% | 2.6% | ? | 40.1%
COc1ccc(Br)cc1CN(C)C(=O)CNC(=O)c1ccc2ccccc2c1 | -14.0% | ? | -6.3% | -3.2% | -6.1% | -10.8%
CC(=O)Nc1ccc(S(=O)(=O)N2CCC(n3c(C(F)(F)F)nc4cccnc43)CC2)cc1 | · | · | 2.0% | · | 0.0% | ·
CCOC(=O)c1cc(-c2ccc(F)cc2)n(CCC(=O)Nc2nc3ccc(OC)cc3s2)c1C | · | · | -9.1% | · | 0.2% | ·
O=P(c1ccccc1)(c1ccccc1)c1ccc(O)cc1 | -7.1% | 10.4% | -9.9% | -6.4% | -10.5% | 113.5%
C/C(=N\NC(=O)c1cc(C)nc2ccccc12)c1ccccn1 | 3.7µM* | 3.29µM* | 1.4% | -2.0% | -4.9% | -12.8%
CCS(=O)(=O)N1CCC(C(=O)Nc2cc(Cl)ccc2O)CC1 | 0.0% | 31.7% | 4.4% | -24.5% | -8.9% | -17.4%
O=C1CC(c2ccccc2)CC2=C1C(c1ccccn1)Nc1ccccc1N2 (configuration not stated) | -32.9% | · | -3.8% | 6.5% | -0.2% | -25.5%
COc1ccc(Cn2c(=O)[nH]c3cc(C(=O)N4CCN(c5ccccc5OC)CC4)ccc3c2=O)cc1 | 3.29µM* | 8.4% | 0.0% | -11.4% | -0.8% | 54.8%
CCCCC/C=C\C[C@H](O)/C=C/c1cccc(C[C@H](O)CCCCO)n1 | 13.1µM* | ? | ? | 4.8% | -0.8% | 251.5%
CSc1nc2ccc(NC(=O)NC(=O)c3c(F)cccc3F)cc2s1 | 87.6% | 117.8% | -1.2% | 0.7% | 6.2% | -15.1%
